The structures appear in SMILES notation. “And” between values parts separate entries of the source, which are not always exact repeats. Identical values can stand only once. Results filed as inconclusive are left out. The source made the active and inactive calls.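 How the source made its calls, unless noted: active means differentiation response of at least 50%, scaled between solvent and reference control, from cells with both markers; inactive means the rest.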

A short description of experiment [1]: yeast TOR pathway RPL19A-GFP modulators, primary screen, cell-based, S. cerevisiae, multiplex flow cytometry (AID 1862; in the data active means percent of DMSO control GFP below about 86%;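 further: lower values mimic rapamycin by blocking the RPL19A rise seen in DMSO cells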). The following applies: S. cerevisiae RPL19A-GFP strain, flow cytometry fluorescence, 3 h; at 10 µM; stronger effect = lower value. In general terms: A flow cytometer gives signals particle by particle.
Experiment [2] is described as follows: modulators of MEP2-GFP levels in yeast, primary screen, S. cerevisiae, multiplex flow cytometry (AID 1867;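 active means GFP response, as percent of the DMSO control, above the screen-wide mean plus 3 SD, about 139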;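 further: median GFP channel fluorescence of barcode-gated MEP2-GFP cells measured by flow cytometry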). The following applies: S. cerevisiae MEP2-GFP strain, 3 h, at 10 µM, stronger effect = higher value, 100% means same as DMSO wells.
Experiment [3] can be described thus: modulators of CIT2-GFP expression in yeast, primary screen, S. cerevisiae, GFP fusion, multiplex flow cytometry (AID 1870;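 active means percent response above a set limit, the screen-wide mean plus 3 SD, cut at about 130% in these data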;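 further: barcoded CIT2-GFP strain pooled with four other GFP strains with rapamycin as positive control; median GFP fluorescence per well over plate mean of DMSO wells so 100% = DMSO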). The settings on record: 3 h, at 10 µM, stronger effect = higher value.
Experiment [4] in a line: modulators of LAP4-GFP expression in yeast, primary screen, S. cerevisiae, multiplex flow cytometry (AID 1873;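 active means GFP signal, as percent of the solvent control, above the screen mean plus 3 SD, about 149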). The following applies: 3 h, at 10 µM, stronger effect = higher value.
Experiment [5] is described as follows: modulators of AGP1-GFP expression in yeast TOR pathway, primary screen, cell-based, multiplex flow cytometry, S. cerevisiae (AID 1887;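 active means GFP signal above the screen-wide mean plus 3 SD, that is over about 124.5% of the solvent control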;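 further: AGP1-GFP fusion strain of S. cerevisiae within a five-strain barcoded multiplex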). The following applies: 3 h, at 10 µM, stronger effect = higher value.
Experiment [6] in a line: inhibitors of CD8+ T cell-vesicle binding, pilot screen, LFA-1/ICAM-1 modulator project, MLPCN validation set, flow cytometry (AID 2523;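 active means response below a set limit, under 55% cells CD8-positive and vesicle-bound, and CD8 cells' 90th-percentile brightness under 279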;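 on vesicle binding response: mean PE anti-B7-1 fluorescence of CD8+ cells relative to row control; 100% = QL9-loaded vesicles with DMSO vehicle in the same plate row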). The settings on record: 2C mouse CD8+ T cells, at 7 µM, stronger effect = lower value; double positive events: measured here: CD8+/vesicle+ event percentage.
In experiment [7] the target is Integrin beta-1 (Homo sapiens) + Integrin alpha-4 (Homo sapiens) (UniProt P13612+P05556). Nature of the experiment: inhibition of HUTS-21 binding to VLA-4, pilot screen, VLA-4 allosteric modulator project, U937 cells, HUTS-21 mAb, flow cytometry, validation set (AID 2674;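 active means inhibition above 50%, about 3 SD of the validation set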;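 further: antibody binding induced by the VLA-4 ligand LDV present at three times its Kd; 0% = LDV ligand with antibody and no compound and 100% = antibody without LDV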). The settings on record: HUTS-21 LIBS mAb binding, at 6.7 µM, stronger effect = higher value, binding induced by LDV ligand.
Integrin beta-1 (Homo sapiens) + Integrin alpha-4 (Homo sapiens), sequence (P05556 whole entry, looked up): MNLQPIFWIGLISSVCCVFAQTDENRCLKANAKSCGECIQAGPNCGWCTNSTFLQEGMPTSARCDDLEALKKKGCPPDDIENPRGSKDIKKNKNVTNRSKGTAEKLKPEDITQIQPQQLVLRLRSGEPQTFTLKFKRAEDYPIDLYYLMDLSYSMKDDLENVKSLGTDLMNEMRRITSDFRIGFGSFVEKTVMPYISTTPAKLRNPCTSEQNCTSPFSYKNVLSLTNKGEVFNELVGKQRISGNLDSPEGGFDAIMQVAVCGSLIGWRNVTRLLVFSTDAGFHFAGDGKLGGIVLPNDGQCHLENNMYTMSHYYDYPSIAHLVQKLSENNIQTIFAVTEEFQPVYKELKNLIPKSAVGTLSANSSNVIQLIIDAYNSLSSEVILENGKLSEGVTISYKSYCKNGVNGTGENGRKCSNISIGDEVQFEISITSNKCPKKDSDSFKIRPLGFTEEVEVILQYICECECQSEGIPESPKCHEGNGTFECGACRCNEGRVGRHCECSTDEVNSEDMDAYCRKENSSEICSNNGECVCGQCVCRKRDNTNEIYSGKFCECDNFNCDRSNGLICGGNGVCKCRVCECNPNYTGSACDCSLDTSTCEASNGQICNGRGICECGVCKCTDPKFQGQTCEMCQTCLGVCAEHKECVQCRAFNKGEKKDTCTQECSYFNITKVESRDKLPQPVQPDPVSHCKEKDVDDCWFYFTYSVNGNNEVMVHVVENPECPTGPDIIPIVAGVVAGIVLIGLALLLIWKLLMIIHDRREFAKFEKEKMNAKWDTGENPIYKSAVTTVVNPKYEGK
Integrin beta-1 (Homo sapiens) + Integrin alpha-4 (Homo sapiens), sequence (P13612 whole entry, looked up): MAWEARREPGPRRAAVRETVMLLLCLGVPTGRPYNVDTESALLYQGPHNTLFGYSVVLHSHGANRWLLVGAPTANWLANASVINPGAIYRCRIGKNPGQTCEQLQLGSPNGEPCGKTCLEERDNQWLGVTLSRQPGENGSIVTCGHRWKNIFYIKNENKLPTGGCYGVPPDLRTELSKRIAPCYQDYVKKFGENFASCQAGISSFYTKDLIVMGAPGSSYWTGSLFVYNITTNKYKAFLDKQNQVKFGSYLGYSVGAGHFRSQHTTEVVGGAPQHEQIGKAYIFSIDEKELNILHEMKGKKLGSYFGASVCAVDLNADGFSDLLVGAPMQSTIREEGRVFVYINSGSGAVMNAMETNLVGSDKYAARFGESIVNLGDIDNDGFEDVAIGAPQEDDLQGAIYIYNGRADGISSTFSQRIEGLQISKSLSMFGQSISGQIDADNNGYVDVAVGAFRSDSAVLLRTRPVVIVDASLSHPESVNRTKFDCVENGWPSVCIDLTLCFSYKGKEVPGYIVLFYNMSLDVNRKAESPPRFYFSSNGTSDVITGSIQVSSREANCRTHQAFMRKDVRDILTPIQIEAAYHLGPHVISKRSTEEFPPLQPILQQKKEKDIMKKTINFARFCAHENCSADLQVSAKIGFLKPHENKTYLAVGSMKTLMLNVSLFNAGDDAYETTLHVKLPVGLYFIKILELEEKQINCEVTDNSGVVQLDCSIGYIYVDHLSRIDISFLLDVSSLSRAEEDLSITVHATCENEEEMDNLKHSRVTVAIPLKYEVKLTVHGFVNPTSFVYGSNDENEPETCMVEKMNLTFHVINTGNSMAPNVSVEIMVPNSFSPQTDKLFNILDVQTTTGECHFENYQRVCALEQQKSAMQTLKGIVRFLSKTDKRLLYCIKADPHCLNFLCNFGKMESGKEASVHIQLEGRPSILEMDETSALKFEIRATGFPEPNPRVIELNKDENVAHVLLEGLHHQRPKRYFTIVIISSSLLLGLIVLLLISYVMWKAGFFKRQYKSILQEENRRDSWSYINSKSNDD

Experiment [8] in a line: superoxide lowering in aged yeast cells, pilot screen, validation compound set (AID 2706;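 active means superoxide response below 65% of plate, a cut near 3 SD across the whole screen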;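 further: yeast exposed to compound for one week at 30 degrees C before staining; 100% = mean of all compound wells on the same plate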). The settings on record: S. cerevisiae aging, superoxide DHE fluorescence; at 10 µM; stronger effect = lower value.
The target of experiment [9] is Beta-adrenergic receptor kinase 1 (Homo sapiens) (UniProt P25098). Nature of the experiment: GRK2 binders displacing RNA aptamer, biochemical, validation, human GRK2, bead flow cytometry (AID 488806;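 active means aptamer binding inhibition above 30%, about 3 SD of noise from non-fluorescent compounds; inactive means inhibition at or below 30%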). The following applies: bead-bound GRK2, FAM-aptamer displacement, at 10 µM, stronger effect = higher value.
Beta-adrenergic receptor kinase 1 (Homo sapiens), sequence (P25098 whole entry, looked up): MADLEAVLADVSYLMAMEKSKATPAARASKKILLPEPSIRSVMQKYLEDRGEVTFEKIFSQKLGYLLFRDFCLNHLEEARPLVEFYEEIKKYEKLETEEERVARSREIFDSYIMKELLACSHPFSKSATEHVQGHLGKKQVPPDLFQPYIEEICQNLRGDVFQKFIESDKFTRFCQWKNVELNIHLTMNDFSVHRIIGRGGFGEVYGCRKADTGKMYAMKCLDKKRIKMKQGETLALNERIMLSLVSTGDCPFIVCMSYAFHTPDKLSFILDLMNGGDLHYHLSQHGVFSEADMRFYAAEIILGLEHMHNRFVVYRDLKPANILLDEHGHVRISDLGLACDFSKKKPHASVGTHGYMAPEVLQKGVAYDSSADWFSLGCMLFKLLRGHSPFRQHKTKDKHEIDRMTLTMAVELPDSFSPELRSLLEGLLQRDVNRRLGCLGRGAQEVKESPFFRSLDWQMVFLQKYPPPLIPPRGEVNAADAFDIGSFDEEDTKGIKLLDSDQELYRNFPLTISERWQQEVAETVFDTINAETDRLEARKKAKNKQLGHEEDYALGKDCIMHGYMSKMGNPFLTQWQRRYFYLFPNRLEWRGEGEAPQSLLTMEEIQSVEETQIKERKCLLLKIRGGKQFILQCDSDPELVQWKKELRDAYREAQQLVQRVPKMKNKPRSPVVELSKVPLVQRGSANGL
In experiment [10] the target is Beta-2 adrenergic receptor (Homo sapiens) (UniProt P07550). Briefly: beta2AR agonists driving receptor internalization, pilot screen, cell-based, FAP fluorogen, flow cytometry, validation set (AID 504459;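 active means percent response above 42, roughly 3 SD of non-fluorescent test compounds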;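 further: agonist-driven loss of surface beta2AR via internalization measured by FAP dye flow cytometry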). The settings on record: Am2.2-beta2AR cells, FAP surface receptor flow cytometry; at 10 µM; stronger effect = higher value.
Beta-2 adrenergic receptor (Homo sapiens), sequence (P07550 whole entry, looked up): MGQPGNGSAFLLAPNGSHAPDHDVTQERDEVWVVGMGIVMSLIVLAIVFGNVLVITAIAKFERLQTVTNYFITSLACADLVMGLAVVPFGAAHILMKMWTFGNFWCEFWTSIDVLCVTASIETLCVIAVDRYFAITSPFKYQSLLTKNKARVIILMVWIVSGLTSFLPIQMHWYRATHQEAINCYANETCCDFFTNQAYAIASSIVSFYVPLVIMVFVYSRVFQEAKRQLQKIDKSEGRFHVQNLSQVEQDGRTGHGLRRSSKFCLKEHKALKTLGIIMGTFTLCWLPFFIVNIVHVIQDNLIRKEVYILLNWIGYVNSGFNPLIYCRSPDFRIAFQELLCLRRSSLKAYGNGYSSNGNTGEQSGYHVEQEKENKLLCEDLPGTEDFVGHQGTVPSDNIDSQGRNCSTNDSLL
The target in experiment [11] is AP-2 complex subunit beta (Homo sapiens) (UniProt P63010). Briefly: inhibitors of arrestin peptide binding to AP2, pilot screen, biochemical, validation set, GST-AP2 beads, flow cytometry (AID 504541;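 active means inhibition above 54%, about 3 SD of non-fluorescent compounds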;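 further: AP2 carries R879A mutation and is captured from E. coli lysate; bead-bound FITC arrestin peptide fluorescence measuring arrestin peptide binding to AP2; 0% = DMSO wells and 100% = excess unlabeled arrestin peptide control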). The settings on record: FITC arrestin peptide, at 10 µM, stronger effect = higher value, AP2 beta2 appendage fragment, R879A mutant.
AP-2 complex subunit beta (Homo sapiens), sequence (P63010 whole entry, looked up, the tested form may be a part, one chain of several): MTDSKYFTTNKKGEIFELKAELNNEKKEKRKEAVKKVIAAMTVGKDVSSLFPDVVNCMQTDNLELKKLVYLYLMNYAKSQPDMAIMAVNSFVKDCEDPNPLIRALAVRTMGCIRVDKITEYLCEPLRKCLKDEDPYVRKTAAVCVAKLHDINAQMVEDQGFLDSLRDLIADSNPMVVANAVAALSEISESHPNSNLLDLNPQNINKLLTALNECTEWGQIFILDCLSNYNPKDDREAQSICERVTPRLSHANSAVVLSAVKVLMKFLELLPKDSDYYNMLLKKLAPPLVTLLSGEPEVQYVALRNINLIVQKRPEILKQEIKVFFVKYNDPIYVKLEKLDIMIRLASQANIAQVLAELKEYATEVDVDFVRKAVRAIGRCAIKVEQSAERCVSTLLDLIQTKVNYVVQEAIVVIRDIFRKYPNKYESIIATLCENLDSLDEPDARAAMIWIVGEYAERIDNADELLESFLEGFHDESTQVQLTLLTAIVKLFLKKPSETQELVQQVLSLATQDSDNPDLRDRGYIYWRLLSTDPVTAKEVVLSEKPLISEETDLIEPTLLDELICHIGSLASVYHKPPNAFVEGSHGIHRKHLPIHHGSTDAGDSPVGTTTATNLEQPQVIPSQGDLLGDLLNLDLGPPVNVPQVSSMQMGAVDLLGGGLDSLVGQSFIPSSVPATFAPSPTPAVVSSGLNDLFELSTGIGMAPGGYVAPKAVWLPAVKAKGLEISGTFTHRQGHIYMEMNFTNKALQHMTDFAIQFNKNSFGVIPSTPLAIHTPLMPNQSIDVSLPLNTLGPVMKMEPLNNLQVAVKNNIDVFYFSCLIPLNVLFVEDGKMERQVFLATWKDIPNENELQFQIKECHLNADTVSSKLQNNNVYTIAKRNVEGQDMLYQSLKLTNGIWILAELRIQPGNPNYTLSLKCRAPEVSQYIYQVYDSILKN
Experiment [12] in a line: yeast V-ATPase proton transport modulators, S. cerevisiae, pHLuorin, HTS validation (AID 504600; in the data active means response above about 15%;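 further: plate controls were DMSO for no effect and reference compound for full effect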). The following applies: S. cerevisiae pHLuorin cytosolic pH, at 10 µM, stronger effect = higher value.
Experiment [13] has as its system anti-desmoglein-3 scFv antibody binding to human DSG3. Briefly: inhibitors of anti-DSG3 scFv binding to DSG3, pilot screen, biochemical, validation compound set, bead-based, flow cytometry (AID 588368;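 active means binding below the plate cutoff, the plate median minus 3 SD, with a reading above zero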;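 further: signal is the median channel fluorescence of bead-bound GFP antibody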). The settings on record: Protein G beads, DSG3-Fc, scFv-GFP binding, at 10 µM, stronger effect = lower value.
Experiment [14] can be described thus: inhibitors of fungal efflux pumps CDR1, CDR2, MDR1, pilot screen, validation compound set, multiplex, phenotypic (AID 588506;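 active means efflux inhibition above 0.42, the validation set average plus 4 SD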;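 further: Nile Red retained in cells so higher fluorescence means more efflux inhibition; 0 = negative control wells and 1 = enniatin B 25 µM full block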). The following applies: S. cerevisiae pump-expressing triplex, Nile Red efflux flow cytometry; at 10 µM; stronger effect = higher value; the pumps come from Candida albicans.
Experiment [15] deals with ATP-binding cassette sub-family B member 6 (Homo sapiens) (UniProt Q9NP58). Briefly: ABCB6 transporter inhibitors, pilot screen, K562-ABCB6 cells, flow cytometry, validation set (AID 588550;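 active means inhibition above the screen-wide mean plus 3 SD, about 51%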;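 further: 0% = DMSO wells and 100% = benzethonium chloride 70 µM positive control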). The settings on record: K562-ABCB6 porphyrin accumulation, 1 h, at 10 µM, stronger effect = higher value.
ATP-binding cassette sub-family B member 6 (Homo sapiens), sequence (Q9NP58 whole entry, looked up): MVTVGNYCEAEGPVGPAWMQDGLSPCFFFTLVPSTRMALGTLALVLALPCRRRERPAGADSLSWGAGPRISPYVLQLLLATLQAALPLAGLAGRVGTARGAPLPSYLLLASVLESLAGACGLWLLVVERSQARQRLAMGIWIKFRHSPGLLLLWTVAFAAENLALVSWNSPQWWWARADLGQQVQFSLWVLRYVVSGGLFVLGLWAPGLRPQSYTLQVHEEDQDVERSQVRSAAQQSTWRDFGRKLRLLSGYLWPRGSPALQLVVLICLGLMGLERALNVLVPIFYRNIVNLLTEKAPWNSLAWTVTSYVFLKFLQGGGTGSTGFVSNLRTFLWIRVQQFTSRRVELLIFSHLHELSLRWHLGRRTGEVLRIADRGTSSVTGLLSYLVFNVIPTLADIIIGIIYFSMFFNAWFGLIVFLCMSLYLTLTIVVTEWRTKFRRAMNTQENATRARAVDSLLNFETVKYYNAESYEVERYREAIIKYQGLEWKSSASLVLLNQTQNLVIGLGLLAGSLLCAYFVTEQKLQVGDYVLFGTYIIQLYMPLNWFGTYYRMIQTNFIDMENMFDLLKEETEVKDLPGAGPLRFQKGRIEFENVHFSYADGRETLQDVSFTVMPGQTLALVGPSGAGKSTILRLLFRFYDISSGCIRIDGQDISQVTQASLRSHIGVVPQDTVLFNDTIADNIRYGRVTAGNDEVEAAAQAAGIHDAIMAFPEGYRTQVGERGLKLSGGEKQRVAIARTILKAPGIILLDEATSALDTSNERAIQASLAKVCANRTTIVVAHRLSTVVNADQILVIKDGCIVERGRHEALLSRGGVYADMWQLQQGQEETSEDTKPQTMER
A short description of experiment [16]: promoters of myeloid differentiation in arrested cells, primary screen, cell-based, GFP/MAC1 double positive, flow cytometry, validation set (AID 588685).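 Further: compound exposure lasts four days before antibody staining and flow analysis; 0% = DMSO wells and 100% = 5 µM fulvestrant positive control.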 The following applies: ER-HoxA9 marrow cells, stronger effect = higher value, normalized: vehicle 0, fulvestrant 100.

Usually inhibition stands for the change of the read-out against control, counted positive when it falls. With `Cc1nc(N)nc2c1CCCC2`, the percent of DMSO control GFP in experiment [1] is 89.1% (inactive). Also, the GFP response vs DMSO was 133% (inactive) in experiment [2] and 74.8% (inactive) in [4]. Also, the percent response of DMSO control in experiment [3] was 99.2% (inactive). In addition, the GFP response, % of DMSO in experiment [5] is 94.9% (inactive). In experiment [6], the double positive events was 62.1%. Moreover, the vesicle binding response in experiment [6] is 179% (inactive). The inhibition in experiment [7] was 6.46% (inactive); in experiment [11] it was -2.43% (inactive); in experiment [15], 13% (inactive). In addition, the superoxide response (% of plate) in experiment [8] was 102% (inactive). Further, the aptamer binding inhibition in experiment [9] is 5% (inactive). Moreover, the response in experiment [10] is -4.6% (inactive); in experiment [12] it was -0.37% (inactive). Also, the binding (% of control) in experiment [13] was 109% (inactive). Also, the efflux inhibition (fraction of control) in experiment [14] is -0.31 (inactive). Besides, in experiment [16], the differentiation response is -9.83% (inactive).

Consider `CCC(C)NCCOCCOc1ccc(Cl)cc1Br` (stereo not drawn), for which the percent of DMSO control GFP in experiment [1] is 103% (inactive). For the same compound, the GFP response vs DMSO in [2] was 102% (inactive); in [4], 100% (inactive). Also, the percent response of DMSO control in experiment [3] is 102% (inactive). Moreover, in [5], the GFP response, % of DMSO was 103% (inactive). In [6], this compound came in with a double positive events of 61.4%. Besides, the vesicle binding response in experiment [6] was 142% (inactive). Moreover, the inhibition in [7] was 0.25% (inactive); in experiment [11], 57.1% (active); in [15] it was -14% (inactive). Besides, the superoxide response (% of plate) in experiment [8] is 98% (inactive). For the same compound, the aptamer binding inhibition in experiment [9] is -7% (inactive). Moreover, the figures for the response in [10] and in [12] were -3.72% (inactive) and -10.6% (inactive), respectively. Further, the binding (% of control) in [13] was 95.8% (inactive). Further, in experiment [14], the efflux inhibition (fraction of control) was -0.16 (inactive). Also, the differentiation response in experiment [16] is -4.57% (inactive).

For `O=C(CCCn1c(=O)oc2ccccc21)N1CCN(c2ccc(F)cc2)CC1`, the percent of DMSO control GFP in [1] was 101% (inactive). In addition, the GFP response vs DMSO in [2] was 93% (inactive); in [4], 77.7% (inactive). Also, in [3], the percent response of DMSO control is 103% (inactive). Further, in [5], the GFP response, % of DMSO was 91.4% (inactive). Further, the double positive events in experiment [6] turned out to be 46.7%. In experiment [6], the vesicle binding response was 9.2% (active). Besides, the inhibition in experiment [7] is -1.79% (inactive); in experiment [11], -3.97% (inactive); in experiment [15], 9% (inactive). In addition, in experiment [8], the superoxide response (% of plate) is 111% (inactive). The aptamer binding inhibition in experiment [9] was 1% (inactive). Also, the response in [10] was 10.4% (inactive); in experiment [12] it was 1.31% (inactive). In addition, the binding (% of control) in [13] was 102% (inactive). Also, the efflux inhibition (fraction of control) in experiment [14] was 0.15 (inactive). The differentiation response in [16] was -26.4% (inactive).

For the compound `O=C1NC(=O)C(c2ccccc2)(c2ccccc2)N1`, the percent of DMSO control GFP in experiment [1] was 102% (inactive). Moreover, the values for the GFP response vs DMSO in [2] and in experiment [4] were 107% (inactive) and 93.3% (inactive), respectively. In addition, the percent response of DMSO control in experiment [3] was 93.9% (inactive). The GFP response, % of DMSO in experiment [5] is 99.6% (inactive). For the same compound, the double positive events in experiment [6] is 58.7% and 60.5%. Besides, the vesicle binding response in experiment [6] was 114% (inactive) and 142% (inactive). Besides, the inhibition is 20.4% (inactive) and -2.11% (inactive) in experiment [7]; 1.12% (inactive) and -5.85% (inactive) in [11]; 11% (inactive) and 12% (inactive) in [15]. Moreover, in experiment [8], the superoxide response (% of plate) was 102% (inactive) and 98.5% (inactive). In experiment [9], the aptamer binding inhibition is -2% (inactive) and 2% (inactive). For the same compound, the response in experiment [10] is 5.51% (inactive); in experiment [12], 8.2% (inactive) and -0.2% (inactive). In addition, the binding (% of control) in [13] is 97% (inactive) and 99.3% (inactive). For the same compound, in experiment [14], the efflux inhibition (fraction of control) was -0.44 (inactive) and 0.29 (inactive). Besides, the differentiation response in experiment [16] is -0.18% (inactive) and -8.27% (inactive).
